How the values were obtained:
Assay in all cases: PBM binding z-score (relative to random genomic background probes); higher = stronger binding; sequences stand for … in GC…GCGATTGACAGCGTAGAATGAAGG
[1] = system: FXR:RXRa (NR concentration 270 nM, RXRa partner concentration 90 nM)
Method in brief: (§1)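 Custom Agilent 4×180K protein-binding microarrays carried double-stranded probes. Their 34-nt variable regions held direct-repeat seeds, single-nucleotide variants, half-site ablations and random human genomic background sequences. Arrays were incubated 1 h with ligand-free nuclear receptor dimers in PBS pH 7.4, 2% milk, 0.02% Triton X-100, 1 mM DTT, 0.2 mg/mL BSA and 0.4 mg/ml salmon testes DNA. Antibodies against each partner (one per run) detected binding, and scanned fluorescence was regression-normalized. Binding z-scores use random background probes as reference.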

[2] = system: LXRa:RXRa (NR concentration 270 nM, RXRa partner concentration 90 nM)
Method in brief: as §1

[3] = system: LXRa homodimer (NR concentration 270 nM)
Method in brief: as §1

[4] = system: LXRb:RXRa (NR concentration 270 nM, RXRa partner concentration 90 nM)
Method in brief: as §1

[5] = system: LXRb homodimer (NR concentration 270 nM)
Method in brief: as §1

[6] = system: PPARa:RXRa (NR concentration 270 nM, RXRa partner concentration 90 nM)
Method in brief: as §1

[7] = system: PPARg:RXRa (NR concentration 180 nM, RXRa partner concentration 90 nM)
Method in brief: as §1

[8] = system: PPARg:RXRa 270nM:90nM, anti-RXR (NR concentration 270 nM, RXRa partner concentration 90 nM)
Method in brief: as §1

[9] = system: PPARg:RXRa 30nM:10nM, anti-RXR (NR concentration 30 nM, RXRa partner concentration 10 nM)
Method in brief: as §1

[10] = system: PPARg:RXRa 90nM:30nM, anti-RXR (NR concentration 90 nM, RXRa partner concentration 30 nM)
Method in brief: as §1

Sequence | PBM binding z-score [1] | PBM binding z-score [2] | PBM binding z-score [3] | PBM binding z-score [4] | PBM binding z-score [5] | PBM binding z-score [6] | PBM binding z-score [7] | PBM binding z-score [8] | PBM binding z-score [9] | PBM binding z-score [10]
ACTAATAGTTGAGACGAGGGCAACCGATAGGTTG | 0.996 | 0.527 | -0.147 | 0.288 | 0.0115 | 0.669 | 0.841 | -0.0729 | 0.0984 | 0.103
TCTTGTAGATCAATAGAGGTTGAGAAAGTGCGCT | 0.33 | 0.354 | -0.0207 | 0.212 | -0.126 | 0.471 | -0.324 | 1.44 | 2.63 | 1.98
ATCGAAAGGTGGAAGGTGAGTATACCCACCCGAA | 0.216 | 0.0772 | -0.308 | 0.022 | -0.0817 | 1.53 | 1.53 | 2.05 | 0.816 | 1.58
GCAGACAGGTAAAACGCAGGTAACTCAGGGTGGC | -0.253 | -0.37 | -0.412 | -0.448 | -0.917 | -0.183 | 0.515 | -0.433 | -0.834 | -0.835
TCTTGTGGATCAGCAGGTTAAGAAAGCTGGCCAA | 0.261 | 0.254 | -0.184 | 0.0295 | -0.411 | 0.761 | -0.589 | 1.27 | 2.47 | 1.83
TGAATGAGGTTATAAGATCAGGCAACGTTGCAAA | 1.34 | 1.51 | -0.418 | 1.22 | -0.11 | 2.69 | 1.48 | 2.02 | 1.21 | 1.73
ATTGAAAGGTCGACGAGGTGAGTATACACCGTTT | 4.73 | 3.32 | 0.465 | 2.94 | 0.545 | 4.55 | 3.33 | 3.53 | 1.38 | 2.5
TCTCGGAGGACACGAAGGTCAGAACTTTCCAGAG | 0.92 | 1.16 | 0.605 | 1.31 | -0.708 | 1.69 | 0.527 | 1.59 | 2.55 | 1.96
TTACCAAGGTGAAGGTCGTTGCTCCCTCTGTAGA | 2.26 | 1.91 | 0.0546 | 1.46 | -0.474 | 2.7 | 2.96 | 4.34 | 2.21 | 3.83
TCATATAGGTAATAGAGGTGAAAGTCGGCATCTA | 1.47 | 1.99 | 0.555 | 1.43 | 0.0572 | 2.96 | 2.3 | 3.61 | 4.55 | 4.02
TTACCAAGGTGAGCCGAGGTCGTTGATCCAACTC | 2.53 | 1.33 | -0.48 | 1.11 | -1.11 | 2.19 | 0.623 | 1.32 | -0.155 | 0.541
TCGAGTAGGTTAGTCGGGCCATTCAGCCAACATA | -0.164 | -0.373 | -0.481 | -0.437 | -1.41 | 0.324 | -0.134 | 0.911 | 0.94 | 0.798
CAAACTAAGTCACCGGAAGGTCAAAGTCCGCATG | 3.59 | 3.86 | 3.92 | 3.75 | 1.12 | 4.07 | 2.05 | 2.78 | 0.812 | 2.18
ATGTGTAGGTTAGCTGGGGTCATTCAGACTAGGC | 4.6 | 5.92 | 2.89 | 4.92 | 2.24 | 4.77 | 2.38 | 3.24 | 1.16 | 2.54
AGTACAGGGTCACTAGGCCAGAGTAGGTACGAAT | 5.64 | 3.74 | -0.159 | 3.25 | 0.166 | 5.73 | 7.54 | 6.4 | 2.95 | 5.23
CCTACTGGACCATTCAGAGGTCATTGATCATATG | 3.05 | 4.64 | 6.93 | 3.96 | 1.41 | 3.7 | 0.988 | 2.16 | 0.466 | 1.38
ATCTCTAGGTAAGAAGTTCAGTGAAAGAGAGGAC | 0.325 | 0.566 | 0.243 | 0.366 | 0.539 | 0.924 | 1 | 2.09 | 0.954 | 1.86
TTTCGGAGGACACGAAAGGTCAGAGCTCGACATC | 3.67 | 4.36 | 4.05 | 3.47 | 0.13 | 3.77 | 1.9 | 2.77 | 0.718 | 1.71
CCTACTGGGCAATTCAGAGGTCATTGATCATATG | 2.49 | 4.41 | 6.82 | 3.68 | 0.374 | 3.51 | 0.682 | 2.06 | 0.0551 | 0.942
CGTCCAAGGTCAATGCTAGGACAGTGAAAGCATT | 6.19 | 4.43 | 0.325 | 3.53 | 0.27 | 5.19 | 3.96 | 4.09 | 1.22 | 2.76
CGAACTAGGTGAGAACAGGACAGTGAAGGATGAT | -0.071 | -0.292 | -0.107 | -0.534 | -0.796 | 1.57 | 2.76 | 2.11 | 0.836 | 1.12
CCGACTGGGACATAAGGTTACCATAAGCCAGCCC | 0.338 | 2.04 | 0.14 | 0.621 | -0.915 | 1.21 | 1.61 | 2.59 | 0.545 | 1.96
